This is an account of results in PubChem BioAssay (NCATS).

Assay [1] can be described thus: Primary qHTS for inhibitors of nuclear receptor binding SET domain protein 2 (NSD2) in an isogenic RCH-ACV NSD2 p.E1099K mutant (9B) (AID 1645876). Further: nearly all actives have a fitted effect of over 70% in size. Further: potency means the concentration at half of the fitted maximal effect. On activity change, negative = viability loss: on the % scale 0 is the no-effect control and ±100 the full control effect. The following applies: RCH-ACV NSD2 E1099K (9B) viability, CellTiter-Glo, 72 h; series mostly up to 44.9 µM.
Assay [2] can be described thus: Primary qHTS for inhibitors of nuclear receptor binding SET domain protein 2 (NSD2) in an RCH-ACV wild type WT cells (2C) (AID 1645877). Further: nearly all actives have a fitted effect of over 70% in size. Further: potency means the concentration at half of the fitted maximal effect. On activity change, negative = cell killing: on the % scale 0 is the no-effect control and ±100 the full control effect. The following applies: RCH-ACV (leukaemia line) NSD2 WT (2C) viability, CellTiter-Glo, 72 h; series mostly up to 44.9 µM.
Assay [3] deals with Rap guanine nucleotide exchange factor 3 (Homo sapiens) (UniProt O95398). The assay can be described thus: Counterscreen qHTS for antagonist of cAMP-regulated guanine nucleotide exchange factor 3 (EPAC1) (AID 1645888).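 Further: fluorescence loss as bound BODIPY-GDP is released from Rap1B; % of control where 0% means no effect.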 To be noted: Rap1B-BODIPY-GDP nucleotide exchange, fluorescence; series mostly up to 30.8 µM. The gist of the method:
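Rap1B–BODIPY-GDP (250 nM) with 50 uM GDP; compounds pin-transferred to 9.74 nM–152 uM final (activator) or from 7.32 nM upwards (inhibitor). Fluorescence Ex/Em 480/540 nm read at 5 and 30 min, then after adding cAMP or buffer, at room temperature.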

Several values for one entry are separate records, joined by “and”; a condition that tells them apart may be missing. Identical values can stand only once. Inconclusive results are not listed. More than one record can exist for a structure, and the calls need not agree. Activity calls are given as the source filed them. The call rests on the fitted dose curve; in most records, active means well fitted curve in the direction sought with a large enough effect; inconclusive means small, poorly fitted or top-dose-only effect, or another doubt; inactive means no such curve, though single readings can be large; an effect the other way counts as inactive or inconclusive.

Chain of Rap guanine nucleotide exchange factor 3 (Homo sapiens) (O95398 whole entry, looked up): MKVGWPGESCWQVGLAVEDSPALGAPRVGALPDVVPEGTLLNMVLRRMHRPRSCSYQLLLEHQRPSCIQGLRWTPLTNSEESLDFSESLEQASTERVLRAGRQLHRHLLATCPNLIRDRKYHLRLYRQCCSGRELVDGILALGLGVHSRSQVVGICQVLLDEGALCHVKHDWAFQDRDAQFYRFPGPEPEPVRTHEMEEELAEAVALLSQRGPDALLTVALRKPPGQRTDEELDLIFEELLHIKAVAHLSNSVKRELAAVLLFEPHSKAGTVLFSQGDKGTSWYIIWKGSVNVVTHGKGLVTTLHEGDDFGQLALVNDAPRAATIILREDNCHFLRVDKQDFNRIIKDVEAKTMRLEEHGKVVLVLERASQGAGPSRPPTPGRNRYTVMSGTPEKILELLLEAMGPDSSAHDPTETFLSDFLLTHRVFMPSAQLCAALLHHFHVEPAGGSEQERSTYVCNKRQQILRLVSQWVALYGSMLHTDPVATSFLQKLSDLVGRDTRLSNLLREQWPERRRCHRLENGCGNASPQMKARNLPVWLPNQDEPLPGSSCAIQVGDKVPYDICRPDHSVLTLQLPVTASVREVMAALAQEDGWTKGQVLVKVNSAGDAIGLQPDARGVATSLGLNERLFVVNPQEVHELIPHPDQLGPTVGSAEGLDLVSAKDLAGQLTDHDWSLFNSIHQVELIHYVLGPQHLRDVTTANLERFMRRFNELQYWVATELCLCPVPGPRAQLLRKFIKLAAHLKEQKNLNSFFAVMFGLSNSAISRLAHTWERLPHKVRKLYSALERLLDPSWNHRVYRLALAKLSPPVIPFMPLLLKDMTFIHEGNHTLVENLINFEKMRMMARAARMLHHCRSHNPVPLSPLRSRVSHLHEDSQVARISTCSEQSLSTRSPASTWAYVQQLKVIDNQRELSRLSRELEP

As for `CC(CCc1ccccc1)NC(C)C(O)c1ccc(O)cc1` (configuration not stated), the Potency entry in assay [1] and in assay [2] was “inactive” in each case.
As for `Cc1ccc(-c2nc3ccc(C)cn3c2CC(=O)N(C)C)cc1`, the Potency entry in assay [1] and in assay [2] was “inactive” throughout.
In the case of `N[C@@H]1C[C@H]1c1ccccc1`, the Potency result in assay [1] is “inactive”.
For `Cc1cccc(C)c1NC1=NCCCS1`, the Potency entry in assay [1] and in assay [2] was “inactive” each time.
With `CNC(=O)N1N=C(c2ccc(N)cc2)c2cc3c(cc2CC1C)OCO3` (configuration not stated), the results for the Potency in assay [1] and in assay [2] were 3.65 µM (active) and 2.05 µM (active), respectively.
In the case of `CCN(CC)C(=O)N[C@@H]1C=C2c3cccc4[nH]cc(c34)C[C@@H]2N(C)C1`, the Potency result in assay [1] is “inactive”.
On to `C=CCN1CC[C@]23c4c5ccc(O)c4O[C@H]2C(=O)CC[C@@]3(O)[C@H]1C5`, for which, in assay [1], the Potency result is “inactive”.
Take `NN=C(N)N`: the Potency entry in assay [1] and in assay [2] was “inactive” each time.
Take `CCCC(C)(COC(N)=O)COC(=O)NC(C)C` (configuration not stated): the Potency result in assay [1] and in assay [2] was “inactive” each time.
In the case of `CCCN1CCC[C@@H]2Cc3nc(N)ncc3C[C@H]21`, the Potency result in assay [1] and in assay [2] was “inactive” throughout.
Take `O=[N+]([O-])c1cc([As](=O)(O)O)ccc1O`: the Potency result in assay [1] was “inactive”.
`COC[C@@H](NC(C)=O)C(=O)NCc1ccccc1`: the Potency entry in assay [1] and in assay [2] was “inactive” each time.
As for `COc1ccc(C(CN(C)C)C2(O)CCCCC2)cc1` (configuration not stated), the Potency entry in assay [1] and in assay [2] was “inactive” throughout.
As to `O=C(O)P(=O)(O)O`, the Potency entry in assay [1] and in assay [2] was “inactive” in each case.
Turning to `O=C(NC(O)C(Cl)(Cl)Cl)NC(O)C(Cl)(Cl)Cl` (configuration not stated), the Potency result in assay [1] and in assay [2] was “inactive” throughout.
`CC1OC(C)OC(C)O1` (configuration not stated): the Potency entry in assay [1] and in assay [2] was “inactive” each time.
As to `CN(C)CCN(C)CCc1ccc(Cl)c(Cl)c1`, the Potency result in assay [1] and in assay [2] was “inactive” in each case.
As for `CCN(CC)CCN1C(=O)CN=C(c2ccccc2F)c2cc(Cl)ccc21`, in assay [1], the Potency entry is “inactive”.
For the compound `CCCC1CCCCN1` (configuration not stated), the Potency entry in assay [1] and in assay [2] was “inactive” throughout.
As for `C#CCOC(C(=O)OCCN(C)C)(c1ccccc1)c1ccccc1`, the Potency result in assay [1] and in assay [2] was “inactive” in each case.
Consider `Cc1ncc(CNC(=O)N(CCCl)N=O)c(N)n1`, for which the Potency entry in assay [1] and in assay [2] was “inactive” throughout.
Consider `Clc1ccc(CCC(Cn2ccnc2)Sc2c(Cl)cccc2Cl)cc1` (configuration not stated), for which the Potency in assay [1] was 18.8 µM (active) and 18.6 µM (active); in assay [2], 11.9 µM (active) and 20.9 µM (active).
Regarding `Cn1cc(C2=C(c3cn(C4CCN(Cc5ccccn5)CC4)c4ccccc34)C(=O)NC2=O)c2ccccc21`, the Potency entry in assay [1] is “inactive and 16.4 µM (active)”. Also, in assay [2], the Potency result was “inactive”.
As for `Fc1ccc(C(OCCN2CCN(CCCc3ccccc3)CC2)c2ccc(F)cc2)cc1`, the Potency in assay [1] is 6.68 µM (active) and 11.8 µM (active); in assay [2] it was 5.96 µM (active) and 9.34 µM (active).
For the compound `CCOC(=O)C1(c2ccccc2)CCN(CCC(C#N)(c2ccccc2)c2ccccc2)CC1`, the Potency in assay [1] and in assay [2] was 5.96 µM (active) in each case.
As for `CN(C)CCc1ccc(O)cc1`, the Potency result in assay [1] and in assay [2] was “inactive” throughout.
For the compound `CC(C)CC(N(C)C)C1(c2ccc(Cl)cc2)CCC1` (configuration not stated), in assay [1], the Potency result is “inactive”.
On the same count and under the same terms, for `CCN(C(C)=O)c1cccc(-c2ccnc3c(C#N)cnn23)c1` the value was “inactive”.
For `Cc1cccc(C)c1NC(=O)CN1CCCC1=O`, the Potency result in assay [1] and in assay [2] was “inactive” in each case.
Turning to `CC(C)NCC(O)c1ccccc1Cl` (configuration not stated), the Potency result in assay [1] and in assay [2] was “inactive” in each case.
As to `O=C(O)c1ccc2[nH]cc(CCCCN3CC=C(c4ccccc4)CC3)c2c1`, the Potency entry in assay [1] and in assay [2] was “inactive” each time.
Turning to `CCCN1CCC[C@@H]2Cc3[nH]ncc3C[C@H]21`, the Potency entry in assay [1] and in assay [2] was “inactive” each time.
On to `COc1ccc(C(=O)c2c(C)n(CCN3CCOCC3)c3ccccc23)cc1`, for which the figures for the Potency in assay [1] and in assay [2] were 23.5 µM (active) and 18.8 µM (active), respectively.
Regarding `NCC1(CC(=O)O)CCCCC1`, the Potency result in assay [1] and in assay [2] was “inactive” each time.
As for `C#CCN(C)[C@H](C)Cc1ccccc1`, the Potency result in assay [1] and in assay [2] was “inactive” each time.
In the case of `CO[C@]12CC[C@@]3(C[C@@H]1[C@](C)(O)C(C)(C)C)[C@@H]1Cc4ccc(O)c5c4[C@@]3(CCN1CC1CC1)[C@H]2O5`, the Potency in assay [1] was 6.05 µM (active); in assay [2], 6.79 µM (active).
For the compound `COc1ccc(Cc2nccc3cc(OC)c(OC)cc23)cc1OC`, the Potency in assay [1] is 11.8 µM (active); in assay [2] it was 5.25 µM (active).
Taken in the same sequence, the figures for `NP(N)(=O)NC(=O)c1ccc(F)cc1` were “inactive” and “inactive”.
Turning to `O=C1NCN(c2ccccc2)C12CCN(CC1COc3ccccc3O1)CC2` (configuration not stated), the Potency result in assay [1] and in assay [2] was “inactive” in each case.
Regarding `O=P1(NCCCl)OCCCN1CCCl` (configuration not stated), the Potency result in assay [1] and in assay [2] was “inactive” throughout.
With `Oc1cccc2cccnc12`, the Potency in assay [1] was 15.4 µM (active) and inactive; in assay [2], 34.4 µM (active) and inactive.
On to `CCC(COC(=O)c1cc(OC)c(OC)c(OC)c1)(c1ccccc1)N(C)C` (configuration not stated), for which the Potency result in assay [1] and in assay [2] was “inactive” in each case.
For the compound `O=C1CC[C@@]2(O)[C@H]3Cc4ccc(O)c5c4[C@@]2(CCN3CC2CC2)[C@H]1O5`, the Potency entry in assay [1] and in assay [2] was “inactive” each time.
Take `c1ccc2c(c1)OCC(C1=NCCN1)O2` (configuration not stated): the Potency is 9.44 µM (active) in assay [1] and 7.5 µM (active) in assay [2].
`CCN(CC)CCOC(=O)C(O)(c1ccccc1)c1ccccc1`: the Potency entry in assay [1] and in assay [2] was “inactive” each time.
Turning to `CC[C@@H](CO)NC(=O)[C@@H]1C=C2c3cccc4[nH]cc(c34)C[C@H]2N(C)C1`, the Potency result in assay [1] and in assay [2] was “inactive” throughout.
On to `FC(F)(F)c1cccc(C2=CCN(CCc3ccc4ccccc4c3)CC2)c1`, for which the Potency result in assay [1] and in assay [2] was “inactive” each time.
`N[C@@H](Cc1ccc(N(CCCl)CCCl)cc1)C(=O)O`: the Potency in assay [1] was 2.99 µM (active) and 2.63 µM (active); in assay [2] it was 2.66 µM (active) and 2.35 µM (active).
For `Cc1cc(SCc2sc(-c3ccc(C(F)(F)F)c(F)c3)nc2C)ccc1OCC(=O)O`, the Potency result in assay [1] and in assay [2] was “inactive” throughout.
Turning to `Oc1ccccc1-c1ccccc1`, the Potency entry in assay [1] and in assay [2] was “inactive” in each case.
For the compound `C=C1CC[C@@]2(O)[C@H]3Cc4ccc(O)c5c4[C@@]2(CCN3CC2CC2)[C@H]1O5`, the Potency entry in assay [1] and in assay [2] was “inactive” in each case.
For `OCCOc1ccccc1`, the Potency entry in assay [1] and in assay [2] was “inactive” in each case.
In the case of `Oc1ccc(Cl)cc1Cc1ccccc1`, the Potency was 24.6 µM (active) in assay [1] and 34.7 µM (active) in assay [2].
As to `N[C@@H](Cc1ccc(Oc2cc(I)c(O)c(I)c2)c(I)c1)C(=O)O`, the Potency result in assay [1] and in assay [2] was “inactive” each time.
Take `C[C@@H]1O[C@@H](O[C@H]2C[C@@H](O)[C@]3(CO)[C@H]4[C@H](O)C[C@]5(C)[C@@H](C6=CC(=O)OC6)CC[C@]5(O)[C@@H]4CC[C@]3(O)C2)[C@H](O)[C@H](O)[C@H]1O`: the Potency is 29.9 nM (active) and 50.2 nM (active) and 41.7 nM (active) in assay [1]; 37.6 nM (active) and 100 nM (active) and 66.1 nM (active) in assay [2].
For `NCC(CC(=O)O)c1ccc(Cl)cc1` (configuration not stated), the activity change, negative = viability loss in assay [1] was 3.1% [at 0.588 µM] (inactive). Further, the activity change, negative = cell killing in assay [2] was -19.2% [at 0.588 µM] (inactive).
With `CC(=O)Nc1cc([As](=O)(O)O)ccc1O`, the Potency entry in assay [1] and in assay [2] was “inactive” in each case.
`CN1CCN(C(=O)O[C@H]2c3nccnc3C(=O)N2c2ccc(Cl)cn2)CC1`: the Potency entry in assay [1] and in assay [2] was “inactive” in each case.
With `CN(C)[C@@H]1C(=O)C(C(N)=O)=C(O)[C@@]2(O)C(=O)C3=C(O)c4c(O)cccc4[C@@](C)(O)[C@H]3C[C@@H]12`, the Potency entry in assay [1] and in assay [2] was “inactive” throughout.
Take `COC[C@H]1OC(=O)c2coc3c2[C@@]1(C)C1=C(C3=O)C2CCC(=O)[C@@]2(C)C[C@H]1OC(C)=O` (some centres not stated): the Potency in assay [1] was 1.84 µM (active) and 7.42 µM (active); in assay [2], 2.59 µM (active) and 18.3 µM (active) and 7.42 µM (active).
As to `CCC(C(N)=O)N1CCCC1=O` (configuration not stated), the Potency entry in assay [1] and in assay [2] was “inactive” each time.
As for `Clc1cccc(N2CCNCC2)c1`, the Potency result in assay [1] and in assay [2] was “inactive” each time.
In the case of `CNCC(O)c1ccc(O)cc1` (configuration not stated), the Potency result in assay [1] and in assay [2] was “inactive” each time.
Regarding `c1ccc2c(c1)Nc1ccccc1S2`, the Potency entry in assay [1] and in assay [2] was “inactive” each time.
In the case of `Clc1ccc(COC(Cn2ccnc2)c2ccc(Cl)cc2Cl)cc1` (configuration not stated), the call in assay [3] was inactive.
